Measurements taken from PubChem BioAssay (NCI).
About 83,000 compounds went through this panel and 20% of them were active in at least one assay; those are over-represented in the sample as a whole.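 Treatment: one concentration, 48 hours, 96-well format. Scoring: percent growth, with anything below 10 considered active.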 Values without a mark were called inactive. Activity calls are given as the source filed them.

Columns and labels:
Experiment in all cases: NCI-60 one-dose screen, 48 h (100 = growth as untreated, 0 = no growth, -100 = all killed)
Conditions in all cases: 10 µM unless noted
RPMI-8226 leukemia = test system: RPMI-8226 leukemia
OVCAR-8 ovarian = test system: OVCAR-8 ovarian
OVCAR-5 ovarian = test system: OVCAR-5 ovarian
SK-OV-3 ovarian = test system: SK-OV-3 ovarian
IGROV1 ovarian = test system: IGROV1 ovarian
OVCAR-3 ovarian = test system: OVCAR-3 ovarian
HS 578T breast = test system: HS 578T breast
NCI/ADR-RES ovarian = test system: NCI/ADR-RES ovarian
OVCAR-4 ovarian = test system: OVCAR-4 ovarian

Structure (SMILES) | growth (RPMI-8226 leukemia) | growth (OVCAR-8 ovarian) [%] | growth (OVCAR-5 ovarian) [%] | growth (SK-OV-3 ovarian) [%] | growth (IGROV1 ovarian) | growth (OVCAR-3 ovarian) | growth (HS 578T breast) [%] | growth (NCI/ADR-RES ovarian) [%] | growth (OVCAR-4 ovarian) [%]
CCCCCCCCCCCCC1CCCC(C)C1 (stereo not given) | 99% | 102 | 105 | 99.7 | 91.6% | 108% | 93.3 | 95.3 | –
Clc1ccc(C2c3ccccc3-c3nccn32)c(Cl)c1 (stereo not given) | 26.5% | 84.1 | 114 | 84.7 | – | 55% | 73.7 | 61.5 | 47.3
N[C@H](CS)C(=O)O | 101% | – | 103 | 107 | – | 122% | 115 | 112 | 102
O=C(CN1CCN(c2ccc(Cl)cc2)CC1)N1CCN(c2nnc(-c3ccccc3)c(-c3ccccc3)n2)CC1 | -23.4% (active) | – | 86.4 | 85 | – | 40.9% | 62.6 | 39.2 | 30.6
N#Cc1c(NC(=O)c2ccco2)[n+]([O-])c2ccccc2[n+]1[O-] | 447% | 90.3 | 89.7 | 110 | -49.8% (active) | 115% | 98 | 116 | 109
COc1ccc(C(=O)/C=C/c2ccc(C)cc2)cc1OC | 18.9% | – | 90.1 | 97.7 | -18.8% (active) | 4.42% (active) | 107 | 71.2 | 72.6
O=C(Nc1ccc(Cl)cc1)Nc1nc2ccc(OC(F)(F)F)cc2o1 | – | – | 95.9 | 103 | 130% | 74.3% | 143 | 95 | 83.7
COc1cccc(N2CCN(CC(=O)N3CCN(c4nnc(-c5ccc(Cl)cc5)c(-c5ccc(Cl)cc5)n4)CC3)CC2)c1 | -37.2% (active) | – | 85.9 | 95.6 | – | 68.1% | 58.4 | 65.2 | 57.9
CCOC(=O)c1cnc2c(C)cc(C)cc2c1NCCCN(C)C | 7.09% (active) | – | 38.6 | 38.6 | 5.17% (active) | 34.5% | 65.7 | 31.7 | 44.4
Cc1cc(=O)[nH]c(/C(=N/Nc2ccccc2)C(=O)c2ccc(Cl)cc2)n1 | 96.6% | 92.8 | 117 | 98.3 | – | 97.5% | 83.6 | 106 | 111
Clc1ccc2nc(CI)c(CI)nc2c1 | -36.6% (active) | 93 | 91 | 98.8 | – | 65.4% | 158 | 100 | 100
